We go through 37 compounds from PubChem BioAssay (NCI).

“And” between values parts separate entries of the source, which are not always exact repeats. Equal entries are not always repeated. About 83,000 compounds went through this panel and 20% of them were active in at least one assay; those are over-represented in the sample as a whole.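 In brief: 96-well plates, 48 h treatment, single concentration, percent growth endpoint.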 A number with no mark means an inactive call. The source made the active and inactive calls. Rule for the calls: active = growth percent below 10; inactive = the rest.

For the test, the system named is PC-3 prostate. The experiment in a line: NCI-60 one-dose screen, 48 h (100 = growth as untreated, 0 = no growth, -100 = all killed). Particulars: 10 µM unless noted.
Consider `Cc1cc(Br)ccc1-n1cc(C#N)c(N)c1C(=O)c1ccc(Br)cc1`, for which the growth is 103%. The figure for `CCCCCCN1C=C/C(=C\C(=O)n2ccc3ccccc32)c2ccccc21` is 58.6%; for `Cc1ccc(CSC2=C(Cl)CN(c3ccc(Cl)cc3)C2=O)cc1` it is 107%; for `Clc1ccc(CSc2nnc(-c3ccc(Cl)cc3)n2-c2ccccc2)cc1` it is 71%. In the case of `NS(=O)(=O)c1ccc(CCn2c(-c3ccc(C(=O)O)cc3)nc(-c3ccccc3)c2-c2ccccc2)cc1`, the growth is 93.5%.

Take `CC(=C(c1ccc(OCCCN(C)C)cc1)c1ccc(OCCCN(C)C)cc1)c1ccc(Cl)cc1`: the growth is 87.5%. `CC[C@]12CC(C(=O)OC)=C3Nc4ccccc4[C@@]34CCN(C14)[C@@H]1c3cc4c(cc3O[C@@H]1[C@H]2O)NC1=C(C(=O)OC)C[C@@]2(CC)C3N(CC[C@@]143)C[C@H]1O[C@H]12` (some centres not stated): the growth was 10.1%.

As to `Cc1ccc(-c2csc(N/N=C/c3cccs3)n2)cc1`, the growth is 68.2%. The figure for `CN1CCC[C@]2(C)[C@H]3CC[C@@H]4[C@@H]5[C@H]6OC[C@@]5(CCC6(C)C)CC[C@@]4(C)[C@]3(C)CC[C@H]2C1(C)C` is 74.2%. The value for `O=S(=O)(Oc1ccc(-c2cn3ccoc3n2)cc1)c1cccc(C(F)(F)F)c1` was 95.2%.

Consider `CC(Nc1c(C#N)cnc2ccc(-c3cncc(-c4n[nH]c(=O)o4)c3)cc12)c1ccccc1` (configuration not stated), for which the growth is 18.9%. The figure for `C#CCN(C)CCCOc1ccc(NC(=O)CCCCCCCCC(=O)NO)cc1Cl` is 73.9%; for `CCCc1cc2cc(-n3nc(CC)c4c3CC(C)(C)CC4=O)cc(NC3CCC(O)CC3)c2c(=O)[nH]1` (configuration not stated) it is 32.8%; for `CN1CCN(c2ccc(Nc3nc(NCCCNS(=O)(=O)c4cccc(F)c4)c4sccc4n3)cc2)CC1` it is 63.1%.

Consider `COc1ccc(C(=NNS(=O)(=O)c2ccc(C)cc2)c2ccccc2)cc1OC`, for which the growth is 93%. Turning to `COc1ccc(/C=N/NC(=O)c2c(N)nn(C)c2Nc2ccccc2)cc1Oc1ccccc1`, the growth is 74.9%. Regarding `C#C[C@]1(O)CC[C@H]2[C@@H]3CC=C4c5sc(NCc6ccccc6)nc5CC[C@]4(C)[C@H]3CC[C@@]21C`, the growth is 15.3%. The figure for `Cc1cc(NS(=O)(=O)c2ccc(NC(=O)CSc3nc4ccccc4c(=O)n3-c3ccccc3)cc2)no1` is 95%.

For `CCOC(=O)c1cccnc1Nc1ccc(NC(=O)Nc2ccc(Cl)c(C(F)(F)F)c2)cc1`, the growth was 7.22% (active).

On to `O=C(CSc1nc2ccccc2c(=O)n1-c1ccc(S(=O)(=O)Nc2ccc(Cl)nn2)cc1)Nc1ccc(S(=O)(=O)Nc2ccc(Cl)nn2)cc1`, for which the growth is 100%.

For `COc1cc(-c2nc(-c3ccccc3)[nH]c2-c2ccnc(NCCCNS(=O)(=O)c3ccc(C(F)(F)F)cc3)n2)ccc1Cl`, the growth is 15.4% and 20.3%. Regarding `Cc1csc(/N=C(N)/N=C(\N)c2cccc(C#N)c2)n1`, the growth was 77.4%. As to `CC[C@]12C=CCN3CC[C@]4(C(=C(C(=O)OC)C1)Nc1cc5c(cc14)[C@@H]1[C@H](O5)[C@@H](O)[C@@]4(CC)CC(C(=O)OC)=C5Nc6cc(O)ccc6[C@@]56CCN1C46)C32` (some centres not stated), the growth is 20.8%. For the compound `COc1ccc(OC)c(CCn2cncc2-c2c[nH]c3ccc(Cl)cc23)c1`, the growth was 39.1%. In the case of `Cc1ccc(-c2cc3nc(C(Cl)Cl)nc(-c4ccc(S(=O)(=O)N(C)C)cc4)n3n2)cc1`, the growth is 91.7%. Turning to `CC1=C(C)C(=O)C(Nc2cccc(C(=O)OC(C)(C)C)c2)=C(Cl)C1=O`, the growth was 76.9%. `COC(=O)c1ccc(NC2=C(Cl)C(=O)C(C)=C(C)C2=O)cc1`: the growth was 36.6%. The figure for `Cc1nc(/N=C(N)/N=C(\N)c2cccc(Br)c2)sc1C` is 59.8%. The value for `COC(=O)c1cccc(NC2=C(Cl)C(=O)c3nc(C)ccc3C2=O)c1` was 85.4%; that for `OCC(Nc1ncnc2ccc(-c3cnc4cnccn34)cc12)c1ccccc1` (configuration not stated) was 79.9%; that for `COc1ccc(-c2cc(-c3ccc(N4CCOCC4)cc3)n3c(n2)nc2ccccc23)cc1OC` was 73%. The value for `CCOC(=O)c1c(NC(=O)c2cccc(C(F)(F)F)c2)sc2c1CCC(=O)C2` was 3.56% (active); that for `CN1CCN(c2ccc(Nc3nc(NCCCNS(=O)(=O)c4ccc(Cl)cc4)c4sccc4n3)cc2)CC1` was 51.5%; that for `CCOC(=O)C(=O)Nc1ccc2c(ccn2C(=O)c2cccc(F)c2)c1` was 99.6%. As to `CCOc1cccc(/C(N)=N/C(N)=N/c2nc3ccccc3s2)c1`, the growth was 46.4%. The value for `CN1CCN(c2ccc(Nc3nc(NCCCNS(=O)(=O)c4ccc(C(F)(F)F)cc4)c4sccc4n3)cc2)CC1` was 20.7%; that for `Cc1ccc2c(n1)C(=O)C(Cl)=C(Nc1cccc(C(F)(F)F)c1)C2=O` was 69.6%.
